These results are taken from PubChem BioAssay (NCATS).

Records with an inconclusive call do not appear. Calls of active or inactive are those of the source. Calls come from the whole dose curve; as a rule, active = well fitted curve in the direction sought with a large enough effect; inconclusive = small, poorly fitted or top-dose-only effect, or another doubt; inactive = no such curve, though single readings can be large; an effect the other way counts as inactive or inconclusive.

Assay [1] can be described thus: Primary qHTS for inhibitors of nuclear receptor binding SET domain protein 2 (NSD2) in an isogenic RCH-ACV NSD2 p.E1099K mutant (9B) (AID 1645876). Conditions: RCH-ACV NSD2 E1099K (9B) viability, CellTiter-Glo, 72 h; series mostly up to 44.9 µM.
A short description of assay [2]: Primary qHTS for inhibitors of nuclear receptor binding SET domain protein 2 (NSD2) in an RCH-ACV wild type WT cells (2C) (AID 1645877). Conditions: RCH-ACV (leukaemia line) NSD2 WT (2C) viability, CellTiter-Glo, 72 h; series mostly up to 44.9 µM.
Note: nearly all actives have a fitted effect of over 70% in size.
Potency is the fitted concentration of half-maximal effect.

Consider `CC(O)CO[C@@H]1O[C@H](CO)[C@@H](O)[C@H](O)[C@H]1O` (some centres not stated), for which the Potency entry in assay [1] and in assay [2] was “inactive” throughout.

On to `CC(C)CC(=O)OC1OC=C(CO[C@@H]2O[C@H](CO)[C@@H](O)[C@H](O)[C@H]2O)C2CC(O)C(O)(CO)C12` (some centres not stated), for which the Potency result in assay [1] and in assay [2] was “inactive” throughout.

`CC1(C)CC2C(C1)C(C)(O)C13CC1(COC3=O)C2O` (configuration not stated): the Potency entry in assay [1] and in assay [2] was “inactive” each time.

Consider `CC1=CC(=O)CC(C)(C)[C@H]1/C=C/C(CO)O[C@@H]1O[C@H](CO)[C@@H](O)[C@H](O)[C@H]1O` (some centres not stated), for which the Potency result in assay [1] and in assay [2] was “inactive” in each case.

Consider `O=C(c1ccc2nccnc2c1)N1CCCCC1`, for which the Potency result in assay [1] and in assay [2] was “inactive” in each case.

`CC1(C)CC[C@]2(C(=O)O)CC[C@]3(C)C(=CCC4[C@@]5(C)CC[C@H](O[C@@H]6O[C@H](CO)[C@@H](O)[C@H](O)[C@H]6O[C@@H]6O[C@H](CO)[C@@H](O)[C@H](O)[C@H]6O)[C@@](C)(CO)C5CC[C@]43C)[C@@H]2C1` (some centres not stated): the Potency result in assay [1] and in assay [2] was “inactive” throughout.

In the case of `COc1ccc([C@@H]2OC[C@H]3[C@@H]2CO[C@@H]3c2ccc(OC3OC(CO)C(O)C(O)C3O)c(OC)c2)cc1OC` (some centres not stated), the Potency result in assay [1] and in assay [2] was “inactive” each time.

Regarding `C[C@H](O)[C@H](O)/C=C/c1cccc(O)c1CO`, the Potency result in assay [1] and in assay [2] was “inactive” in each case.

Regarding `C=C1C[C@]23C[C@H]1CC[C@H]2[C@@]12CC[C@H](O)[C@@](C)(C(=O)O1)[C@H]2[C@@H]3C(=O)O`, the Potency result in assay [1] and in assay [2] was “inactive” in each case.

Turning to `COc1c/c(=C2\C=c3ccccc3=N2)[nH]/c1=C\c1[nH]c(C)cc1C`, the Potency was 5.78 µM (active) in assay [1] and 4.59 µM (active) in assay [2].

With `C[C@@H]1O[C@@H](OC[C@H]2O[C@@H](OC(CCCCc3ccc(O)cc3)CCc3ccc(O)cc3)[C@H](O)[C@@H](O)[C@@H]2O)[C@H](O)[C@H](O)[C@H]1O` (some centres not stated), the Potency entry in assay [1] and in assay [2] was “inactive” in each case.
